Among the data in the supplement of paper PMC13380429 are morphology score and SARS-CoV-2 infection rate values, retold here.

In assay [1] the test system is Vero E6 infected with SARS-CoV-2. In words: morphology score (similarity to uninfected cells); higher = more like uninfected cells. To be noted: 24 h.
Assay [2] shares this test system. In words: SARS-CoV-2 infection rate relative to infected DMSO; higher = more infection, active = 60 or less. To be noted: 24 h.

In assay [1], `CC[N+](C)(CC)CCC[n+]1c(-c2ccccc2)c2cc(N)ccc2c2ccc(N)cc21` [propidium-iodide] (10 µM) gave a morphology score of 0.271. The SARS-CoV-2 infection rate in assay [2] is 93.5% (inactive).
Turning to `CCCC(=O)O[C@]1(C(=O)CCl)[C@@H](C)C[C@H]2[C@@H]3CCC4=CC(=O)C=C[C@]4(C)[C@@]3(F)C(=O)C[C@@]21C` [clobetasone-butyrate] (10 µM), the morphology score in assay [1] worked out at 0.344. The SARS-CoV-2 infection rate in assay [2] was 96% (inactive).
As to `c1ccc(-c2n[nH]cc2-c2ccnc3ccccc23)nc1` (10 µM), the morphology score in assay [1] is -0.0555. Moreover, in assay [2], the SARS-CoV-2 infection rate is 114% (inactive).
`CC(C)(OCc1nn(Cc2ccccc2)c2ccccc12)C(=O)O` [bindarit] (10 µM) yielded a morphology score in assay [1] of 0.132. Moreover, the SARS-CoV-2 infection rate in assay [2] is 112% (inactive).
As for `CN[C@H](CC(C)C)C(=O)N[C@H]1C(=O)N[C@@H](CC(N)=O)C(=O)N[C@H]2C(=O)N[C@H]3C(=O)N[C@H](C(=O)N[C@H](C(=O)O)c4cc(O)cc(O)c4-c4cc3ccc4O)[C@H](O)c3ccc(c(Cl)c3)Oc3cc2cc(c3O[C@@H]2O[C@H](CO)[C@@H](O)[C@H](O)[C@H]2O[C@H]2C[C@](C)(N)[C@H](O)[C@H](C)O2)Oc2ccc(cc2Cl)[C@H]1O` (10 µM), the morphology score in assay [1] turned out to be 0.0907. In addition, the SARS-CoV-2 infection rate in assay [2] was 104% (inactive).
In assay [1], `OC[C@H]1O[C@@H](OCCc2ccc(O)cc2)[C@H](O)[C@@H](O)[C@@H]1O` [salidroside] (10 µM) displayed a morphology score of 0.0363. For the same molecule, the SARS-CoV-2 infection rate in assay [2] was 116% (inactive).
Turning to `CC(C)C[C@H](NC(=O)[C@@H](O)[C@H](N)Cc1ccccc1)C(=O)O` [ubenimex] (10 µM), the morphology score in assay [1] turned out to be 0.237. For the same molecule, the SARS-CoV-2 infection rate in assay [2] was 96% (inactive).
Consider `CN(c1ncccc1CNc1nc(Nc2ccc3c(c2)CC(=O)N3)ncc1C(F)(F)F)S(C)(=O)=O` (0.833333 µM), for which the morphology score in assay [1] was -0.119. The SARS-CoV-2 infection rate in assay [2] is 106% (inactive).
The like results for `COc1cc(/C=C/C(=O)CC(=O)/C=C/c2ccc(O)c(OC)c2)ccc1O` [curcumin] (10 µM) were, in that order, 0.548 and 61.5% (inactive).
In the case of `CN[C@@H](C)CC1CCCCC1` [propylhexedrine] (10 µM), in assay [1], the morphology score was -0.0197. For the same molecule, the SARS-CoV-2 infection rate in assay [2] was 110% (inactive).
On to `N#Cc1nn(-c2c(Cl)cc(C(F)(F)F)cc2Cl)c(N)c1[S+]([O-])C(F)(F)F` (stereo unspecified) [fipronil] (10 µM), for which the morphology score in assay [1] is 0.0672. Moreover, in assay [2], the SARS-CoV-2 infection rate is 102% (inactive).
For `Clc1ccc(C(OCCN2CCCCC2)c2ccccc2)cc1` (stereo unspecified) [cloperastine] (10 µM) the same measures were 0.412 and 75.5% (inactive).
On to `Cn1cc(C2=C(c3cn(CCCSC(=N)N)c4ccccc34)C(=O)NC2=O)c2ccccc21` [bisindolylmaleimide-IX] (0.833333 µM), for which the morphology score in assay [1] is 0.0892. Moreover, the SARS-CoV-2 infection rate in assay [2] was 91% (inactive).
As for `C[C@]12CC[C@H](O)C[C@H]1CC[C@@H]1[C@@H]2CC[C@]2(C)[C@@H](c3ccc(=O)oc3)C[C@H]3O[C@]132` [resibufogenin] (10 µM), in assay [1], the morphology score was -0.241. The SARS-CoV-2 infection rate in assay [2] is 110% (inactive).
Regarding `CC[C@@H](C(=O)[C@@H](C)[C@@H](O)[C@H](C)[C@@H]1O[C@@H]([C@@H](CC)C(=O)O)CC[C@@H]1C)[C@H]1O[C@]2(C=C[C@@H](O)[C@]3(CC[C@@](C)([C@H]4CC[C@](O)(CC)[C@H](C)O4)O3)O2)[C@H](C)C[C@@H]1C` [Salinomycin (Procoxacin)] (10 µM), in assay [1], the morphology score is -0.00386. For the same molecule, in assay [2], the SARS-CoV-2 infection rate was 108% (inactive).
Regarding `CN1CCN(c2ccc(C(=O)Nc3n[nH]c4ccc(Cc5cc(F)cc(F)c5)cc34)c(NC3CCOCC3)c2)CC1` [entrectinib] (0.833333 µM), the morphology score in assay [1] stood at 0.134. Further, the SARS-CoV-2 infection rate in assay [2] was 96.5% (inactive).
For `CCOc1cc(C(=O)N2CCC(N3CCN(C)CC3)CC2)ccc1Nc1ncc2c(n1)N(C1CCCC1)c1ccccc1C(=O)N2C` (10 µM), the morphology score in assay [1] was -0.264. Also, the SARS-CoV-2 infection rate in assay [2] is 122% (inactive).
`O=CN1CCC(C(=O)NCCN2CCC(=C3c4ccccc4C=Cc4ccccc43)CC2)CC1` (10 µM) gave a morphology score in assay [1] of 0.0149. In addition, the SARS-CoV-2 infection rate in assay [2] is 100% (inactive).
In assay [1], `C[C@H]1CNCCCN1S(=O)(=O)c1cccc2cncc(F)c12` [ripasudil] (10 µM) registered a morphology score of 0.438. The SARS-CoV-2 infection rate in assay [2] is 112% (inactive).
As to `O=C(NCCCN1CCOCC1)c1ccc(Cl)cc1` [eprobemide] (10 µM), the morphology score in assay [1] was -0.0432. In assay [2], the SARS-CoV-2 infection rate was 108% (inactive).
Molecule `NS(=O)(=O)c1cc2c(cc1Cl)NCNS2(=O)=O` [hydrochlorothiazide] (10 µM) gave a morphology score in assay [1] of 0.0281. Further, the SARS-CoV-2 infection rate in assay [2] was 110% (inactive).
As to `Cc1cc(OCCCS(C)(=O)=O)cc(C)c1-c1cccc(COc2ccc3c(c2)OC[C@H]3CC(=O)O)c1` (10 µM), the morphology score in assay [1] worked out at 0.0278. In assay [2], the SARS-CoV-2 infection rate is 108% (inactive).
In assay [1], `O=C(Oc1cccc2cccnc12)c1ccccc1` [benzoxiquine] (10 µM) displayed a morphology score of 0.116. In addition, the SARS-CoV-2 infection rate in assay [2] was 97% (inactive).
